# Earlier results as cited in PubChem BioAssay AID977611.
# Hit rate of the full screen: of about 3,900 compounds, about 3,900 (100%) were called active. The limit is not given here; nearly all actives have Kd up to about 4200 µM. So high a share suggests a set chosen from earlier hits. The list shows a part of the results. Numbered stars: 1 amine (or outer) side, 2 acyl side, 3 side chain; on linkers, the order of the positions; unused ones are H or OH. Square brackets hold non-standard residues; d marks the D form. Peptide text beside a SMILES is read from it. X2 = C[C@@H](O)C(C)(C)n1cc([C@@H](O)[C@H](N[*:1])C(=O)[*:2])c2ccccc21; Ala(3R-Me,3-isobutenyl) = CC(C)=C[C@@H](C)[C@H](N)C(=O)O; NMeLeu(5-OH,4R) = CN[C@@H](C[C@@H](C)CO)C(=O)O; Phe(βR-OMe) = CO[C@H](c1ccccc1)[C@H](N)C(=O)O; NMeL = CN[C@@H](CC(C)C)C(=O)O
# Assay: PubChem AID 977611
# Conditions: PDB protein-ligand complexes, literature Kd
smiles,measurement,setting,value
O=C1N[C@@H](c2ccc(O)cc2)c2c(-c3ccccc3)n[nH]c21,Kd,"protein: Capsid protein p24, PDB entry 4u0f",1.2 µM (active)
CC(C)C[C@H](NC(=O)[C@H](CO)NC(=O)[C@H](CC(=O)O)NC(=O)[C@H](CC(C)C)NC(=O)[C@H](CC(C)C)NC(=O)[C@H](CC(=O)O)NC(=O)[C@H](CC(=O)O)NC(=O)[C@@H](NC(=O)[C@H](CCC(N)=O)NC(=O)[C@H](CC(=O)O)NC(=O)[C@H](CCC(N)=O)NC(=O)[C@H](CO)NC(=O)[C@H](C)NC(=O)[C@@H](NC(=O)[C@@H](NC(=O)CNC(=O)[C@H](C)N)C(C)C)C(C)C)C(C)C)C(=O)NCC(=O)N[C@@H](Cc1ccccc1)C(=O)O,Kd,"protein: Chemotaxis protein cheY, PDB entry 2pl9",67.4 µM (active)
CC(C)C[C@H](NC(=O)CNC(=O)[C@@H](N)CCC(N)=O)C(=O)N[C@@H](CC(C)C)C(=O)N[C@@H](CC(=O)O)C(=O)N[C@@H](C)C(=O)N[C@@H](CC(C)C)C(=O)N[C@@H](CC(=O)O)C(=O)N[C@@H](CC(C)C)C(=O)N[C@@H](C)C(=O)N[C@@H](CO)C(=O)O,Kd,"protein: 14-3-3 protein zeta/delta, PDB entry 4n7g",2.2 µM (active)
O=C(O)Cc1ccc(N2C(=O)C(O)=C(C(=O)c3ccc(Cl)s3)[C@@H]2c2cc(Br)cs2)cc1,Kd,"protein: Polymerase cofactor Ebola virus VP35, PDB entry 4ibf",36.8 µM (active)
Cc1cc(C)c([C@H]2C(C(=O)c3cccs3)=C(O)C(=O)N2c2ccc(CC(=O)O)cc2)cc1C,Kd,"protein: Polymerase cofactor Ebola virus VP35, PDB entry 4ibb",271 µM (active)
CN[C@@H](C)Cc1ccccc1,Kd,"protein: Anti-METH scFv, PDB entry 4gqp",0.00025 µM (active)
"CO[C@H](c1ccccc1)[C@@H]1NC(=O)[C@H](C)NC(=O)[C@H](C[C@@H](C)CO)N(C)C(=O)[C@H]([C@H](O)c2cn(C(C)(C)[C@@H](C)O)c3ccccc23)NC(=O)[C@H]([C@H](C)C=C(C)C)NC(=O)[C@H](CC(C)C)N(C)C(=O)[C@H](C(C)C)NC1=O (cyclo(A[Phe(βR-OMe)]V[NMeL][Ala(3R-Me,3-isobutenyl)][X2][NMeLeu(5-OH,4R)]))",Kd,"protein: Probable ATP-dependent Clp protease ATP-binding subunit(F2Y mutant), PDB entry 3wdd",0.78 µM (active)
same,Kd,"protein: Probable ATP-dependent Clp protease ATP-binding subunit, PDB entry 3wdc",0.012 µM (active)
same,Kd,"protein: Probable ATP-dependent Clp protease ATP-binding subunit, PDB entry 3wde",0.124 µM (active)
CNC(=O)Nc1cc(Br)cc(NC(=O)NS(=O)(=O)c2cc(C)c(CCOC)s2)n1,Kd,"protein: Fructose-1,6-bisphosphatase 1, PDB entry 4mjo",0.6 µM (active)
CNC(=O)C[C@H](C)O[P+](O)(O)OC,Kd,"protein: Lysozyme C, PDB entry 4tun",3.87 µM (active)
CC(=O)N[C@H]1[C@H]([C@H](O)[C@H](O)CO)O[C@@H](C(=O)O)C[C@@H]1O,Kd,"protein: hemagglutinin with F95Y mutation of influenza virus B/Lee/40(F95Y mutant), PDB entry 4nrk",0.024 µM (active)
same,Kd,"protein: hemagglutinin with F95Y mutation of influenza virus B/Lee/40, PDB entry 4nrl",0.0024 µM (active)
CO[C@]1(C(=O)O)C[C@H](O)[C@@H](NC(=O)CO)[C@H]([C@H](O)[C@H](O)CO)O1,Kd,"protein: Outer capsid protein VP4, PDB entry 3tay",420 µM (active)
CC(=O)N[C@H]1[C@H]([C@H](O)[C@H](O)CO)O[C@@](O[C@H]2[C@@H](O)[C@@H](CO)O[C@@H](O[C@H]3[C@H](O)[C@@H](O)[C@@H](O)O[C@@H]3CO)[C@@H]2O)(C(=O)O)C[C@@H]1O,Kd,"protein: Carbohydrate binding domain from Streptococcus pneumoniae NanA sialidase, PDB entry 4c1w",0.00039 µM (active)
CC(=O)N[C@H]1[C@H]([C@H](O)[C@H](O)CO)O[C@@](OC[C@H]2O[C@@H](O)[C@H](O)[C@@H](O)[C@H]2O)(C(=O)O)C[C@@H]1O,Kd,"protein: H5 (VN1194) Influenza Virus Haemagglutinin, PDB entry 4bgx",17000 µM (active)
same,Kd,"protein: Hemagglutinin HA1, PDB entry 4kon",0.33 µM (active)
same,Kd,"protein: Hemagglutinin(mutant form), PDB entry 4k67",372 µM (active)
same,Kd,"protein: Hemagglutinin, PDB entry 4k64",1000 µM (active)
same,Kd,"protein: Telomeric repeat-binding factor 2, PDB entry 4lkk",1.2 µM (active)
same,Kd,"protein: neuraminidase, PDB entry 4gzx",645 µM (active)
CC(=O)N[C@@H]1[C@@H](O[C@@H]2O[C@@H](C)[C@@H](O)[C@@H](O)[C@@H]2O)[C@H](O[C@@H]2O[C@H](CO)[C@H](O)[C@H](O[C@]3(C(=O)O)C[C@H](O)[C@@H](NC(C)=O)[C@H]([C@H](O)[C@H](O)CO)O3)[C@H]2O)[C@@H](CO)O[C@@H]1O,Kd,PDB entry 4dxg,0.087 µM (active)
CC(=O)N[C@@H]1[C@@H](O)[C@H](O[C@@H]2O[C@H](CO)[C@H](O)[C@H](O[C@]3(C(=O)O)C[C@H](O)[C@@H](NC(C)=O)[C@H]([C@H](O)[C@H](O)CO)O3)[C@H]2O)[C@@H](CO)O[C@H]1O,Kd,"protein: Hemagglutinin, PDB entry 4k63",60 µM (active)
same,Kd,"protein: Neuraminidase, PDB entry 4gzw",30 µM (active)
same,Kd,"protein: hemagglutinin, PDB entry 4lkg",0.16 µM (active)
same,Kd,"protein: hemagglutinin, PDB entry 4lkj",0.2 µM (active)
CC(=O)N[C@H]1[C@H]([C@H](O)[C@H](O)CO)O[C@@](O[C@@H]2[C@@H](O)[C@H](O)O[C@H](CO)[C@@H]2O)(C(=O)O)C[C@@H]1O,Kd,"protein: Hemagglutinin(mutant form), PDB entry 4k66",554 µM (active)
CC(=O)N[C@H]1[C@H]([C@H](O)[C@H](O)CO)O[C@@](O)(C(=O)O)C[C@@H]1O,Kd,"protein: hemagglutinin, PDB entry 4lkh",1000 µM (active)
CC(=O)N[C@H]1[C@H]([C@H](O)[C@H](O)CO)O[C@@](O[C@H]2[C@@H](O)[C@@H](CO)O[C@@H](O[C@H]3[C@H](O)[C@@H](O)[C@H](O)O[C@@H]3CO)[C@@H]2O)(C(=O)O)C[C@@H]1O,Kd,"protein: Human galectin-3 CRD K176L mutant, PDB entry 4lbl",11 µM (active)
same,Kd,"protein: wildtype Human galectin-3 CRD, PDB entry 4lbo",1.7 µM (active)
CC(=O)N[C@H]1[C@H](O[C@@H]2[C@@H](O)[C@H](O)O[C@H](CO)[C@@H]2O)O[C@H](CO)[C@@H](O[C@@H]2O[C@H](CO)[C@H](O)[C@H](O[C@]3(C(=O)O)C[C@H](O)[C@@H](NC(C)=O)[C@H]([C@H](O)[C@H](O)CO)O3)[C@H]2O)[C@@H]1O,Kd,"protein: Hemagglutinin HA1, PDB entry 4kom",0.1 µM (active)
O=C(NC[C@@H](COC(=O)c1cc(O)c(O)c(O)c1)OC(=O)c1cc(O)c(O)c(O)c1)Oc1cccc(C(F)(F)F)c1,Kd,"protein: Plasminogen activator inhibitor 1, PDB entry 4g8o",0.022 µM (active)
same,Kd,"protein: Plasminogen activator inhibitor-1, PDB entry 4g8r",0.022 µM (active)
C[C@H]1N[C@@H]2[C@@H](O)[C@H](O)[C@@H](CO)O[C@@H]2S1,Kd,"protein: BETA-N-ACETYLHEXOSAMINIDASE, PDB entry 4az5",1.02 µM (active)
same,Kd,"protein: BETA-N-ACETYLHEXOSAMINIDASE, PDB entry 4azc",1.38 µM (active)
CN1Cc2c(ccc3c2OCO3)-c2ccc3cc4c(cc3c21)OCO4,Kd,"protein: Chitinase A(W275G mutant), PDB entry 3as0",28 µM (active)
same,Kd,"protein: Chitinase A, PDB entry 3arv",2.3 µM (active)
N[C@@H](CCC(=O)N[C@@H](CSCCN(CCCl)c1ccc(CCCC(=O)O)cc1)C(=O)NCC(=O)O)C(=O)O,Kd,"protein: Glutathione S-transferase A1, PDB entry 4hj2",2950 µM (active)
